Test [1] relates to Plasmodium falciparum Sir2 (PF13_0152, Sir2A). The experiment in a line: Plasmodium falciparum Sir2A binding compounds – biochemical, small-molecule microarray, 635 nm fluorescence, primary screen (AID 1098).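 Note: score merges spot fluorescence intensity with its signal-to-noise ratio.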 Conditions: fluorescence 635 nm, higher = more signal.
A short description of test [2]: probe aDKK1 binding to arrayed compounds – biochemical, biotinylated probe, 635/667 nm fluorescence, primary screen (AID 1099).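 Note: score merges 667nm spot fluorescence with signal to noise across triplicate slides.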 The settings on record: small-molecule microarray, higher = more signal.
Test [3] in a line: probe aCHRDL2 binding to arrayed compounds – biochemical, biotinylated probe, 635/667 nm fluorescence, primary screen (AID 1100). The settings on record: small-molecule microarray, higher = more signal.
Test [4] can be described thus: change in splice reporter luminescence, either direction, cell-based, HEK293, spliceosome inhibition project, primary screen (AID 1101).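 Note: HEK293 cells carrying a splicing-competent luciferase reporter gene; test concentration not given here.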 Conditions: HEK293 splicing luciferase reporter, 24 h, higher = more signal, called active from +8 up or from −8 down. For orientation: In a reporter assay the amount or activity of a reporter protein is the signal.
In test [5] the target is Fibroblast growth factor 10 (Homo sapiens) (UniProt O15520). The test is described as follows: compounds binding fibroblast growth factor 10 – biochemical, small-molecule microarray, 635 nm fluorescence, primary screen (AID 1102). The settings on record: FGF10 binding, fluorescence 635 nm, higher = more signal.
Chain of Fibroblast growth factor 10 (Homo sapiens) (O15520 whole entry, looked up): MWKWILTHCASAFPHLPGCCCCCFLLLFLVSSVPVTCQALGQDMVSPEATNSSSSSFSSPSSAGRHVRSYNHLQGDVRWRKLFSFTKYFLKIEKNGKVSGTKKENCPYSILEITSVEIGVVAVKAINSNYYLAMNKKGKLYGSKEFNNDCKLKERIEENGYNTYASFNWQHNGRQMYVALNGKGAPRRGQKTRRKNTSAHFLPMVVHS
Test [6] concerns glycogen synthase kinase-3 (GSK3A per assay name; protocol says GSK3B). The experiment in a line: compounds binding glycogen synthase kinase-3 – biochemical, small-molecule microarray, 635 nm fluorescence, GSK3A, primary screen (AID 1103). Note: the record names both GSK3A and GSK3B. The settings on record: fluorescence 635 nm, higher = more signal.
The target of test [7] is Epidermal growth factor receptor (Homo sapiens) (UniProt P00533). The experiment in a line: compounds binding epidermal growth factor receptor – biochemical, small-molecule microarray, 635 nm fluorescence, primary screen (AID 1104).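 Note: score merges 667 nm emission intensity with spot signal to noise over triplicate slides.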 Conditions: EGFR binding, higher = more signal.
Chain of Epidermal growth factor receptor (Homo sapiens) (P00533 whole entry, looked up): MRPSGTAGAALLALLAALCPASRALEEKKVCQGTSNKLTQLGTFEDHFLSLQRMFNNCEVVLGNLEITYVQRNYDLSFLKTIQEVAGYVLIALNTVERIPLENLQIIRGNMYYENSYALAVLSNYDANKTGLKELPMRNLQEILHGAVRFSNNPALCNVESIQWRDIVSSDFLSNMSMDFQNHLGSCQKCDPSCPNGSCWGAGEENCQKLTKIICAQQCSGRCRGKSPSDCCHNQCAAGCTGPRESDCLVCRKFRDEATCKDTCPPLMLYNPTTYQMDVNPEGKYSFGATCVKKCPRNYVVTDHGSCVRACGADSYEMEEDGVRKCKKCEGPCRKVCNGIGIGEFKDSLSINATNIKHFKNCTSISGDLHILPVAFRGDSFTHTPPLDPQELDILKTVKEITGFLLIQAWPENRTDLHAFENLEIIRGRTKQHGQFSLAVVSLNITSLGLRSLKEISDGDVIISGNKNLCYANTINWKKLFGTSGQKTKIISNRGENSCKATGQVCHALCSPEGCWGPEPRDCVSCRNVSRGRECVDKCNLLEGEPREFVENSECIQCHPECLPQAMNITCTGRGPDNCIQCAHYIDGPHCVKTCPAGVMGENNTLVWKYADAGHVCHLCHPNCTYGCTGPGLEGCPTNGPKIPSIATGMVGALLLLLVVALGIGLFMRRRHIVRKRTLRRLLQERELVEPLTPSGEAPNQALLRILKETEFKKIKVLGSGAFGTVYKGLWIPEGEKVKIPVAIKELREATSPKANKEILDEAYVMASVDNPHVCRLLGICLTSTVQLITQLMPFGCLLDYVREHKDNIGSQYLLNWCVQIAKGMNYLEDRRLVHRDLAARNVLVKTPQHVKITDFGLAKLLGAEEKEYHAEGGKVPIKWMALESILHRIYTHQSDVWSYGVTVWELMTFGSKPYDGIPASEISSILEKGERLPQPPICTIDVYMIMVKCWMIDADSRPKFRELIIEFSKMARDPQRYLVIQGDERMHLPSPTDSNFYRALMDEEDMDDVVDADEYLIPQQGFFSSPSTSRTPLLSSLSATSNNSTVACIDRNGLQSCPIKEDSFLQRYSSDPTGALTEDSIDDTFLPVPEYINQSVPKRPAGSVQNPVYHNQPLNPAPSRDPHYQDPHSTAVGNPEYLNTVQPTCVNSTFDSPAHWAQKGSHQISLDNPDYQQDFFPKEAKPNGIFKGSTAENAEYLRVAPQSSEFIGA
The target of test [8] is Follistatin-related protein 3 (Homo sapiens) (UniProt O95633). The test is described as follows: compounds binding follistatin-related protein 3 – biochemical, small-molecule microarray, 635 nm fluorescence, primary screen (AID 1105).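 Note: score merges emission near 667 nm and signal to noise per printed spot across three slides.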 Conditions: FSTL3 binding, higher = more signal.
Chain of Follistatin-related protein 3 (Homo sapiens) (O95633 whole entry, looked up): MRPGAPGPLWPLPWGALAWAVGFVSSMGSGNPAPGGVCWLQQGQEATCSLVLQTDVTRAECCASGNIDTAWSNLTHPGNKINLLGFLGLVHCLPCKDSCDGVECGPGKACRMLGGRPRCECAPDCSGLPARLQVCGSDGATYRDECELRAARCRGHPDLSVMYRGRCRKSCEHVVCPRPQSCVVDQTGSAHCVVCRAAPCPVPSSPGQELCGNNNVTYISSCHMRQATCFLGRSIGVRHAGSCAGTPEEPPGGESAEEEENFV
Test [9] has as its target Dickkopf-related protein 1 (Homo sapiens) (UniProt O94907). The test is described as follows: small molecules binding DKK1 protein – biochemical, small-molecule microarray, 635 nm fluorescence scan, primary screen (AID 1106).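 Note: score merges emission near 667 nm with signal to noise over three replicate slides.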 Conditions: higher = more signal.
For test [10], the system named is Inhibin beta A chain (activin A). The experiment in a line: small molecules binding activin A – biochemical, small-molecule microarray, 635 nm fluorescence scan, primary screen (AID 1107).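 Note: mouse activin A protein probed at 4.33 µg/mL on printed slides; score merges bound-protein fluorescence near 667 nm with spot signal-to-noise.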 Conditions: INHBA, higher = more signal.
The test system of test [11] is Human papillomavirus type 1a protein E7 (residues 44-93). The test is described as follows: small molecules binding HPV E7 44-93 – biochemical, small-molecule microarray, residues 44-93, 635 nm fluorescence, primary screen (AID 1108).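 Note: E7 fragment applied at 1 µg/mL in TBST for 1 h at 4 C; score combines spot fluorescence with its signal to noise ratio.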 Conditions: fluorescence 635 nm, higher = more signal.
Test [12] can be described thus: hepatitis C replication reporter changes, two-sided – Huh7 cells, luciferase reporter, HCV replication inhibitor project, primary screen (AID 1109).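 Note: huh7 hepatoma cells harbouring a luciferase neomycin HCV replicon reporter; luciferase luminescence as measure of HCV replicon replication; test concentration not given here.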 Conditions: Huh7 HCV replicon luciferase reporter, 48 h; higher = more signal.
Test [13] has as its target Left-right determination factor 2 (Homo sapiens) (UniProt O00292). The experiment in a line: small molecules binding LEFTY2 protein – biochemical, small-molecule microarray, 635 nm fluorescence scan, primary screen (AID 1110). The settings on record: higher = more signal.
In test [14] the target is Calmodulin-1 (Homo sapiens) (UniProt P0DP23). The test is described as follows: small molecules binding calmodulin-1 with EGTA – biochemical, small-molecule microarray, Cy5-labelled CALM1, profiling panel (AID 1111).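 Note: labelled calmodulin applied in Tris saline Tween buffer holding calcium plus EGTA and DTT.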 The settings on record: Cy5-CALM1 binding fluorescence, higher = more signal.
Test [15] has the same target. The test is described as follows: small molecules binding Ca-loaded calmodulin-1 – biochemical, small-molecule microarray, Cy5-labelled CALM1, plus calcium, artefact control for SMM control-protein annotation, profiling panel (AID 1112).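 Note: score merges spot fluorescence with signal to noise from triplicate slides.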 The settings on record: Cy5-CALM1 binding fluorescence, higher = more signal.
The nature of test [16]: probe aWnt5a binding to arrayed compounds – biochemical, biotinylated probe, 635/667 nm fluorescence, primary screen (AID 1113).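 Note: score merges 667 nm fluorescence intensity with signal-to-noise per printed feature.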 Conditions: small-molecule microarray, higher = more signal.
Test [17] is described as follows: probe aShh binding to arrayed compounds – biochemical, biotinylated probe, 635/667 nm fluorescence, primary screen (AID 1114).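 Note: probe is biotin-labelled aShh protein from a stem cell growth factor screen; measures binding of labelled protein to compounds printed on the slide; score merges feature fluorescence at 667 nm with signal-to-noise.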 The settings on record: small-molecule microarray, higher = more signal.
A short description of test [18]: probe aNog binding to arrayed compounds – biochemical, biotinylated probe, 635/667 nm fluorescence, primary screen (AID 1115).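 Note: probe is biotinylated aNog protein used at 0.15 µg/mL for 1 h at 4 C; z-score combines 667 nm fluorescence of each spot with its signal to noise.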 The settings on record: small-molecule microarray, higher = more signal.
Test [19] has as its target Torsin-1A-interacting protein 1 (Homo sapiens) (UniProt Q5JTV8). The test is described as follows: compound microarray binding of lysate hLAP1 – cell lysate, small-molecule microarray, COS7 lysate, 635/667 nm fluorescence, primary screen (AID 1116). Conditions: 635 nm fluorescence, higher = more signal.
Test [20] deals with Alpha-bungarotoxin (Bungarus multicinctus) (UniProt P60615). The experiment in a line: compounds binding labelled alpha-BTX control protein – biochemical, small-molecule microarray, Alexa647 label, 635/667 nm fluorescence, artefact control for SMM control protein annotation, profiling panel (AID 1117). Conditions: alpha-BTX-A647 binding fluorescence, higher = more signal.
Chain of Alpha-bungarotoxin (Bungarus multicinctus) (P60615 whole entry, looked up): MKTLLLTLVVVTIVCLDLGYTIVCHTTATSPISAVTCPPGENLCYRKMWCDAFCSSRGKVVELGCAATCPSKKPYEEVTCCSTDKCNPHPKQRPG

Molecules are shown by their SMILES. Calls of active or inactive are those of the source.

Chain of Left-right determination factor 2 (Homo sapiens) (O00292 whole entry, looked up): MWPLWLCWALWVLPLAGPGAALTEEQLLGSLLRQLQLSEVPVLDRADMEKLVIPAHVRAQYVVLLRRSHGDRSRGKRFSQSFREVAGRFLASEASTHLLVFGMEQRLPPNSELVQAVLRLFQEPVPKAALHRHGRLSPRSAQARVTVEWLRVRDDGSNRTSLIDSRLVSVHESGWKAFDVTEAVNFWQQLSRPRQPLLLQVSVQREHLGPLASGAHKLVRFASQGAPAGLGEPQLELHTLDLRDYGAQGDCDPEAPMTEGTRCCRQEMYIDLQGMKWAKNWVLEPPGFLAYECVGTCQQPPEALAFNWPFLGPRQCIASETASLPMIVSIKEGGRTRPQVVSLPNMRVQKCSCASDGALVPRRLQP
Chain of Dickkopf-related protein 1 (Homo sapiens) (O94907 whole entry, looked up): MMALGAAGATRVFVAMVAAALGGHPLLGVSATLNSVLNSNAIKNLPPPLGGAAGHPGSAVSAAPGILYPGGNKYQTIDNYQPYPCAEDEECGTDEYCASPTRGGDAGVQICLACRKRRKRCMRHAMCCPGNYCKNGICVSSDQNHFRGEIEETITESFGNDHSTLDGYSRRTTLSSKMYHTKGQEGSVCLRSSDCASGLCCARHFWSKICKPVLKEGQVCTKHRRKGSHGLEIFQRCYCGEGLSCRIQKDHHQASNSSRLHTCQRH
Chain of Torsin-1A-interacting protein 1 (Homo sapiens) (Q5JTV8 whole entry, looked up): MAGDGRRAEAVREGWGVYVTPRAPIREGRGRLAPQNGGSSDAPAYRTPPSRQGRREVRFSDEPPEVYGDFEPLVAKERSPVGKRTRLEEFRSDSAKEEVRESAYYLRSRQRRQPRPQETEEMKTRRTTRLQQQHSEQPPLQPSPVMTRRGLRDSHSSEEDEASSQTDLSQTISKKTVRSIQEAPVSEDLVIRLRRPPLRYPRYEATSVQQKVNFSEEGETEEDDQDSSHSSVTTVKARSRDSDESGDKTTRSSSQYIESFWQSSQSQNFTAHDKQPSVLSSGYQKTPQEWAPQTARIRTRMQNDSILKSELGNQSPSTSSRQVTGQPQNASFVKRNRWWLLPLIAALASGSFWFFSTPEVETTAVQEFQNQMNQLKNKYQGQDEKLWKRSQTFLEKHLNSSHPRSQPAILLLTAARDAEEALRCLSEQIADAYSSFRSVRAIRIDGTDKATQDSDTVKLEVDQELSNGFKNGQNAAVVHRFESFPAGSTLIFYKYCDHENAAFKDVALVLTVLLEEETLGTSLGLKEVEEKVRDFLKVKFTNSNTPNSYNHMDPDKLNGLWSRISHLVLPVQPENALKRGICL

For the molecule `CCOC(=O)C[C@H]1[C@H](OC(=O)c2ccccc2-c2ccccc2)[C@@H](NC(=O)c2ccccc2)c2cc(OCCCO)ccc2N1C(=O)c1ccccc1`, the composite z-score in test [1] is -0.242; in [2], 0.0316; in test [3], -0.375; in [5], 0.645; in [6], 0.459; in [7], -0.106. Moreover, the composite z-score turned out to be 0.284 in [8]; 0.169 in test [9]; 0.169 in [10]; 0.374 in [11]; 0.345 in test [13]; 0.114 in [14]. Further, the composite z-score was 0.148 in test [15]; -0.0425 in test [16]; -0.0146 in test [17]; -0.0926 in test [18]; -0.244 in test [19]; 0.0475 in test [20]. Also, the values for the z-score in test [4] and in test [12] were 0.0178 (inactive) and -0.843, respectively.
Consider `O=C1C2C=CC(C(O)c3ccc4c(c3)OCO4)N(Nc3ccccc3)C2C(=O)N1c1ccccc1` (stereo not given), for which the composite z-score was 1.41 in [1]; 0.45 in test [2]; 1.09 in test [3]; 0.781 in test [5]; -0.157 in test [6]; -0.0637 in test [7]. In addition, the composite z-score in test [8] was 0.71; in test [9], -0.541; in test [10] it was 0.477; in [11], 1.36; in [13], -0.127; in test [14], 1.36. Further, the composite z-score is 0.174 in test [15]; -0.0286 in [16]; -0.0904 in [17]; 1.69 in test [18]; 0.722 in [19]; 1.05 in test [20]. For the same molecule, the z-score in test [4] was 0.243 (inactive); in test [12], -0.631.
For the molecule `C=C(COC)/C(=C/C[C@@H](OC(=O)c1ccncc1)c1ccccc1OCCO)c1cc(C(=O)OC)ccc1OC`, the composite z-score was -0.979 in test [1]; -0.0241 in test [2]; 0.445 in test [3]; -0.0528 in [5]; -0.628 in test [6]; -0.796 in test [7]. In addition, the composite z-score was -0.354 in test [8]; -0.276 in test [9]; 0.845 in [10]; -0.553 in [11]; -0.934 in [13]; -0.188 in test [14]. For the same molecule, the composite z-score in [15] was -0.66; in test [16], -0.107; in test [17] it was -0.0849; in [18], 0.0471; in test [19] it was 0.332; in test [20], -0.626. For the same molecule, the z-score was 2.66 (inactive) in test [4] and -2.5 in [12].
On to `Cc1ccccc1C(O)C1C=CC2C(=O)N(c3ccccc3)C(=O)C2N1Nc1ccc([N+](=O)[O-])cc1` (stereo not given), for which the composite z-score in test [1] amounted to 1.3; in test [2], 0.25; in [3] it was 0.793; in test [5], 0.597; in [6] it was 1.29; in [7], 0.217. The composite z-score in test [8] was found to be 1.19; in test [9] it was 0.0125; in test [10] it was 0.816; in [11], 1.42; in test [13] it was 0.174; in test [14], 1.05. The composite z-score in test [15] was 0.656; in [16] it was -0.012; in test [17], 0.0684; in test [18], 1.63; in test [19] it was 2.03; in [20] it was 0.625. Moreover, the results for the z-score in [4] and in test [12] were -0.0433 (inactive) and -0.598, respectively.
`COCCOC(=O)N1C(=O)[C@@]2(c3cc(C#CCCO)ccc31)[C@H](C(=O)N1CCCCCCC1)[C@H]1C(=O)O[C@H](c3ccccc3)[C@H](c3ccccc3)N1[C@@H]2c1ccccc1OCCO`: the composite z-score in [1] is 1.24; in test [2] it was 2.67; in [3] it was 1.6; in test [5], 0.663; in test [6], 1.35; in [7], 1.31. Also, the composite z-score was determined as 1.58 in test [8]; 1.43 in [9]; 1.86 in test [10]; 1.4 in [11]; 1.18 in test [13]; 2.73 in test [14]. Also, the composite z-score in test [15] is 1.5; in test [16], 0.993; in test [17], 2.38; in test [18], 2.99; in test [19], 3.19; in test [20], 1.85. In addition, the z-score in [4] is -0.0434 (inactive); in test [12], -1.79.

The values above are taken from PubChem BioAssay.
